Assay results taken from PubChem BioAssay AID2242 (National Center for Advancing Translational Sciences (NCATS), 2010).
Among all 200,000 compounds or so, about 720 (0.36%) were called active. Inconclusive results (about 8%) are left out. Calls come from the whole dose curve; as a rule, active = well fitted activation curve with a large enough effect; inconclusive = small, poorly fitted or top-dose-only effect, or effect the other way, or another doubt; inactive = flat fitted curve, though single readings scatter. This is one part of the list.

Target: Lysosomal alpha-glucosidase (Homo sapiens) (UniProt P10253)
Assay: qHTS Assay for Activators of Human alpha-Glucosidase as a Potential Chaperone Treatment of Pompe Disease; note: nearly all actives have a fitted effect of over 80% in size
Conditions: purified enzyme, 4-MU-alpha-glucoside fluorescence, 20 min; series mostly up to 76.9 µM
Outline: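 Compounds titrated up to 77 uM against 4 nM enzyme and 400 uM methylumbelliferyl substrate at room temperature, 20 min, pH 5.0. Basic stop, then 4-methylumbelliferone fluorescence (365/440 nm) normalized to no-enzyme and enzyme controls; Hill-equation AC50.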
Potency is the fitted concentration of half-maximal effect.

Potency, active:
Cc1cc(NC(C)C)n2c(nc3ccccc32)c1C#N 35.5 µM
Nc1cccc2nc3ccccc3cc12 28.2 µM
CCC(=O)Nc1c(S(=O)(=O)c2ccccc2)c2nc3ccccc3nc2n1Cc1ccccc1 39.8 µM
CC(C)N(C(=O)COC(=O)c1cc(Cl)cc(Cl)c1N)C(C)C 35.5 µM
COc1ccc2cc3cc(C(=O)NCCN4CCN(c5ccccc5F)CC4)oc3nc2c1 35.5 µM
CCCn1c(=NC(C)=O)c(C(=O)OCC)cc2c(=O)n3ccccc3nc21 35.5 µM
N#Cc1c(-c2ccccc2F)cc(-c2cccnc2)nc1N 35.5 µM
CC(C)C(=O)Nc1c2c(nc3ccccc13)N(C)CC2 35.5 µM
CC(=O)c1cc2cc(O)ccc2o1 35.5 µM
Nc1ccccc1-c1nnc(-c2ccc(-c3ccccc3)cc2)o1 35.5 µM
CC1=C(C(=O)Nc2ccccn2)C(c2cn(C)nc2C)C2=C(CCCC2=O)N1 (stereo not drawn) 28.2 µM
CC1=C(C#N)C(c2cccnc2)C2=C(CCCC2=O)N1 (stereo not drawn) 25.1 µM
CCN(CC)C(=O)c1cc2c(=O)n3ccccc3nc2s1 31.6 µM
CC1C2=C(CC(C)(C)CC2=O)NC2=C1C(=O)CC(C)(C)C2 35.5 µM
Cc1cc(NCCCO)n2c(nc3ccccc32)c1C#N 35.5 µM
CCCCc1cc(=O)oc2c(CN3CCCC3)c(O)ccc12 31.6 µM
O=C(O)c1cccc(NC(=O)C2C3C=CC(C3)C2C(=O)O)c1 (stereo not drawn) 31.6 µM
CCOC(=O)c1cnc2cc(C)ccn2c1=O 35.5 µM
O=S1(=O)CCN2C=C(Cl)C=C(Cl)C2=N1 35.5 µM
CCN1CCCC1CNC(=O)c1ccc2c(=O)n(CCOC)c(=O)[nH]c2c1 (stereo not drawn) 31.6 µM
COC(=O)Cc1cc(=O)oc2cc(O)ccc12 35.5 µM
Cc1ccc2cc3c(nc2c1)N(c1ccccc1)CC3 22.4 µM
Nc1c(S(=O)(=O)c2cccs2)c2nc3ccccc3nc2n1CC1CCCO1 (stereo not drawn) 31.6 µM
O=[N+]([O-])c1cccc(Nc2c3ccccc3nc3ccccc23)c1 28.2 µM
O=S(=O)(c1ccc(N2CCC(c3ccc(Cl)cc3)=N2)cc1)N(CCO)CCO 35.5 µM
COC(=O)C1=CN(C2CC2)C=C(C(=O)OC)C1c1ccccc1OC 35.5 µM
Cc1cc(C)c2c(n1)nn1c(NCCN3CCOCC3)cc(C)nc21 28.2 µM
Nc1c(C(=O)NCCN2CCOCC2)c2nc3ccccc3nc2n1-c1ccccc1 35.5 µM
COC(=O)c1ccccc1NC(=O)/C=C/c1cc(OC)c(OC)c(OC)c1 35.5 µM
COc1ccc2cc3cc(C(=O)NCCN4CCN(Cc5ccccc5)CC4)oc3nc2c1 28.2 µM
CC(=O)c1ccc(-c2nc3ccccc3n2C)o1 31.6 µM
Cc1cc(=O)oc2cc(NS(=O)(=O)c3ccc(F)cc3)ccc12 35.5 µM
COCCCn1c(=N)c(C(=O)NCC2CCCO2)cc2c(=O)n3cccc(C)c3nc21 (stereo not drawn) 35.5 µM
CN1c2ccccc2-c2nc3ccccc3n2C1c1ccco1 (stereo not drawn) 39.8 µM
COC(=O)C1=CN(CCCN2CCCC2=O)C=C(C(=O)OC)C1c1cccs1 39.8 µM
CC1CN(C(=O)c2cc3c(=O)n4ccccc4nc3s2)CC(C)O1 (stereo not drawn) 35.5 µM
O=C(CN1C(=O)/C(=C\c2cccc(Cl)c2)Oc2ccccc21)N1CCN(c2ccccn2)CC1 3.98 µM
CNc1oc(/C=C/c2ccccc2)nc1C#N 35.5 µM
CCc1cc(=O)n2c([nH]c3ccccc32)c1C#N 28.2 µM
CCSc1ccc(-c2nn(-c3ccccc3)cc2/C=C(/C#N)C(=O)NCCCOC)cc1 35.5 µM
CCCCCCc1cc2cc(S(=O)(=O)c3ccc(F)cc3)c(=O)oc2cc1O 31.6 µM
CCOC(=O)C1=CN(C)C=C(C(=O)OCC)C1c1ccsc1 31.6 µM
Cc1[nH]nc2c1-c1nc3ccccc3nc1C(C)(C)C2 28.2 µM
COc1ccccc1C1CN(c2ccc(F)cc2F)N=C1c1cccs1 (stereo not drawn) 28.2 µM
CCCOc1ccc2cc(-c3ccccn3)c(=O)oc2c1 39.8 µM
CCCn1c(=O)[nH]c(=O)c2c(C(=O)OCC)cc(-c3cccs3)nc21 35.5 µM
N#Cc1ccc2c(c1)nc1ccccn12 35.5 µM
Cc1cc(=O)oc2c(CN3CCC(C)CC3)c(O)c(Cl)cc12 35.5 µM
Fc1ccccc1N1CC(c2ccccc2)C(c2cccs2)=N1 (stereo not drawn) 35.5 µM
CCCCC1(C)Nc2ccccc2-c2nc3ccccc3n21 (stereo not drawn) 35.5 µM
CN(C)C(=O)COc1ccc2cc(-c3ccccc3)c(=O)oc2c1 35.5 µM
Nc1nc2nc(-c3cccs3)cc(C(F)(F)F)n2n1 28.2 µM
Cc1nc2cc3ccccc3cc2c(=O)[nH]1 25.1 µM
Nc1nc2nc(-c3ccc(Cl)cc3)cc(C(F)(F)F)n2n1 31.6 µM
O=c1[nH]c(=O)n(Cc2ccccc2)c2nc(-c3ccco3)cc(C(F)(F)F)c12 31.6 µM
O=c1oc2cc(Oc3c([N+](=O)[O-])cc(C(F)(F)F)cc3[N+](=O)[O-])ccc2c2c1CCCC2 35.5 µM
Cc1cc(N2CCOCC2)nc2ccc(NC(=O)CCC(=O)N3CCCC(C)C3)cc12 (stereo not drawn) 39.8 µM
Fc1ccc(N2N=C(c3cccs3)CC2c2ccccc2)cc1 (stereo not drawn) 31.6 µM
COCCn1c(=O)[nH]c(=O)c2c(C(F)(F)F)cc(-c3cccs3)nc21 28.2 µM
COCCCNC(=O)c1c(N)n(-c2cccc(S(N)(=O)=O)c2)c2nc3ccccc3nc12 35.5 µM
CCN1CCN(Cc2c(O)c(Cl)cc3c(C)cc(=O)oc23)CC1 35.5 µM
CCCC1(C)Nc2ccccc2-c2nc3ccccc3n21 (stereo not drawn) 31.6 µM
C=CCn1c(=O)c(C#N)cc2c(=O)n3ccccc3nc21 35.5 µM
COC(=O)C1=CN(C)C=C(C(=O)OC)C1c1ccsc1 35.5 µM
CCCCCCc1cc2cc(C(N)=O)c(=N)oc2cc1O 31.6 µM
FC(F)(F)c1cc(-c2cccs2)nc2ncnn12 28.2 µM
O=c1oc2c(CN3CCOCC3)c(O)ccc2c2c1CCC2 25.1 µM
c1ccc2c(c1)NC1(CCCC1)n1c-2nc2ccccc21 31.6 µM
Cc1cc(=O)oc2c(CN3CCN(C)CC3)c(O)c(Cl)cc12 35.5 µM
COc1ccc(-c2cc(=Nc3c(C)n(C)n(-c4ccccc4)c3=O)c3ccccc3o2)cc1 35.5 µM
Nc1nc2nc(-c3ccc(F)cc3)cc(C(F)(F)F)n2n1 25.1 µM
O=c1c(-c2nnc(SCc3ccc(Cl)c(Cl)c3)o2)cccn1Cc1ccccc1 35.5 µM
CC1OC(Oc2ccc3ccc(=O)oc3c2-c2c(O)ccc3cc(Oc4ccc5ccc(=O)oc5c4)c(=O)oc23)C(O)C(O)C1O (stereo not drawn) 39.8 µM
COc1ccc2c(c1)c1ncn(Cc3ccco3)c(=O)c1n2C 35.5 µM
CCCOc1ccc(C2C(C(=O)OC)=CN(CCOC)C=C2C(=O)OC)cc1 35.5 µM
COc1ccc(-c2cc(C(F)(F)F)n3nc(N)nc3n2)cc1 35.5 µM
COc1ccc2cc(/C=N/NC(=O)CN(c3ccccc3)S(=O)(=O)c3ccccc3)c(Cl)nc2c1 35.5 µM
Cc1cccn2c(=O)c3cc(C#N)c(=O)n(CCCN4CCOCC4)c3nc12 35.5 µM
CCCCn1c(=O)[nH]c(=O)c2c(C(=O)OCC)cc(-c3cccs3)nc21 35.5 µM
Cc1cc(N2CCOCC2)nc2ccc(NC(=O)CCC(=O)N3CCCCC3)cc12 35.5 µM
CC(C)c1ccc2oc3nc(N)c(C(=O)O)cc3c(=O)c2c1 35.5 µM
N#Cc1cc2c(=O)n3ccccc3nc2n(CCCN2CCOCC2)c1=O 35.5 µM
Fc1ccc(C2CC(c3cccs3)=NN2c2ccccc2)cc1 (stereo not drawn) 31.6 µM
Nc1nc2nccc(-c3ccc(Cl)cc3)n2n1 22.4 µM
CCCn1c(=O)c2c(C(=O)OCC)cc(-c3ccco3)nc2n(CCC)c1=O 35.5 µM
CSc1cnc2c(=O)n(C)c(=O)[nH]c2n1 35.5 µM
COCCN1C=C(C(=O)OC)C(c2cc(Br)c(OC)c(OC)c2)C(C(=O)OC)=C1 35.5 µM
COc1ccccc1C1CN(c2ccccc2)N=C1c1cccs1 (stereo not drawn) 39.8 µM
COc1ccc(-c2cc3ccc(OCc4nn[nH]n4)cc3oc2=O)cc1 35.5 µM
CCOc1ccc(C2C(C(=O)OC)=CN(CCOC)C=C2C(=O)OC)cc1 35.5 µM
Cc1cc(=O)oc2c(CN3CCCCC3)c(O)c(Cl)cc12 31.6 µM
N#Cc1cc2ccccc2nc1N 39.8 µM
COC(=O)c1nc2nc(-c3cccs3)cc(C(F)(F)F)n2n1 35.5 µM
CCCCCCc1cc2cc(C(=O)NCc3ccccc3)c(=N)oc2cc1O 35.5 µM
O=c1c(-c2nnc(SCc3ccc(Cl)cc3Cl)o2)cccn1Cc1ccccc1 35.5 µM
COc1cccc(C2CN(c3ccc(F)cc3F)N=C2c2cccs2)c1OC (stereo not drawn) 39.8 µM
Oc1ccc(N=Cc2ccc(-c3cccs3)s2)cc1 31.6 µM
O=c1c(-c2nnc(SCc3ccc(Cl)cc3)o2)cccn1Cc1ccccc1 39.8 µM
